Screens (PubChem BioAssay)
Only some compounds are listed: those with a hit (about 3% of all), similar ones and a draw of the others.
VDR inhibitor = Inhibitors of the vitamin D receptor (VDR): qHTS | actives 0.93% (n = 400,000) | AID 504847, 2011 | Potency, µM, hits mostly inhibitors | VDR-SRC2-3 peptide fluorescence polarization, 2 h | Vitamin D3 receptor (Homo sapiens), P11473
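Measured by FP: displacement of SRC2-3 coactivator peptide from VDR by library compounds, following a two-hour ambient incubation.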
PLK1 PBD block = qHTS for Inhibitors of PLK1-PDB (polo-like kinase 1 - polo-box domain): Primary Screen; Plk1 PBD binding of FITC phosphopeptide, fluorescence polarization; actives 2.8% (n = 360,000); Potency, µM, most hits filed as inhibitors; Serine/threonine-protein kinase PLK1 (Homo sapiens), P53350; further: series mostly up to about 57 µM; nearly all actives have a fitted effect of over 65% in size
ALOX12 inh = Primary qHTS assay for inhibitors of human arachidonate 12S-lipoxygenase (ALOX12): Round 2 | Polyunsaturated fatty acid lipoxygenase ALOX12 (Homo sapiens), P18054 | purified 12hLO, xylenol orange hydroperoxide absorbance | Potency, µM (highest dose often 108 µM), most hits filed as inhibitors | actives 1.1% (n = 580,000) | AID 1671190, 2021
Target sequence (P18054 whole entry, looked up): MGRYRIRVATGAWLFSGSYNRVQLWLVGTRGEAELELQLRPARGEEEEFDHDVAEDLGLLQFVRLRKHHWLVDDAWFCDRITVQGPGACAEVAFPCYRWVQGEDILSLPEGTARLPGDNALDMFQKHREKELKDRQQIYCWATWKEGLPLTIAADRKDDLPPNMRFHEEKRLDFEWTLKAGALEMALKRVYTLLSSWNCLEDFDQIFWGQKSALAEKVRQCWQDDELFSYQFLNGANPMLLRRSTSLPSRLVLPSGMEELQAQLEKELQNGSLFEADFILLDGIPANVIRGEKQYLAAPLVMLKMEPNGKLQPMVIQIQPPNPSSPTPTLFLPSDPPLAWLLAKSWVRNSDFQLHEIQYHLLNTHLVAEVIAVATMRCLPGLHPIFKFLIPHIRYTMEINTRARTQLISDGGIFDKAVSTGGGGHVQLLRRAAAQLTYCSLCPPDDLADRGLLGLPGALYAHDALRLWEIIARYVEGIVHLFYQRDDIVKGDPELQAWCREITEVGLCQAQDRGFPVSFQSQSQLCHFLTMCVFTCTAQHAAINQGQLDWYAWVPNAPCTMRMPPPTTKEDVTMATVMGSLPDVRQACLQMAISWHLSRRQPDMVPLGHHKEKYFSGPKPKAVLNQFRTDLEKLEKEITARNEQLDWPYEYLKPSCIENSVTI
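Purified human 12hLO (150 nM final) in 25 mM Hepes, 0.01% Triton X-100, pH 7.0 was preincubated 15 min at room temperature with compound. Then 40 uM arachidonic acid was added, 30 min. Hydroperoxide was read by Fe-XO absorbance ratio 573/405 nm.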
GCN5L2 inh = qHTS Assay for Inhibitors of GCN5L2 | Histone acetyltransferase KAT2A (Homo sapiens), Q92830 | GCN5L2 HAT assay, ThioGlo1 CoA-SH fluorescence | Potency, µM (top dose mostly 58.9 µM), hits mostly inhibitors | actives 0.21% (n = 390,000)
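GCN5L2 (20nM final) in 50mM HEPES, 0.1mM EDTA pH 7.5, 0.01% Tween-20 was preincubated 15 min at room temperature with compound, then given ThioGlo1 (50uM), H3(1-25) peptide (75uM) and acetyl-CoA (70uM); CoA-thiol fluorescence (Ex340/Em540) was read at 0 and 20 min.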
Hits are given with their value; 0 = inactive; ? = inconclusive; - = no result shown; ! = not confirmed by another sample. The call rests on the fitted dose curve; in most records, active means well fitted curve in the direction sought with a large enough effect; inconclusive means small, poorly fitted or top-dose-only effect, or another doubt; inactive means no such curve, though single readings can be large; an effect the other way counts as inactive or inconclusive.

SMILES	VDR inhibitor	PLK1 PBD block	ALOX12 inh	GCN5L2 inh
Brc1cc2c(cc1CSc1ccccn1)OCCO2	-	-	0	-
O=C(c1cc(-c2ccccc2)on1)N1CCOCC1	-	-	0	-
CCc1cc(=O)oc2cc(OCC(=O)NCc3ccccn3)ccc12	?	27µM	0	0
O=C1N(c2ccc(Cl)cc2)C(c2ccccc2)N2CCCN12 (stereo not drawn)	?	19µM	?	0
CC(C)c1nc(=S)n(-c2ccccc2)[nH]1	0	0	?	0
Cc1cc(CN2CCN(c3ccc(F)cc3)CC2)cs1	0	-	?	0
CCC(C)(C)C1CCc2c(sc(N)c2C#N)C1 (stereo not drawn)	-	-	28µM	-
COc1cc(C(=O)NC(=S)Nc2ccc3ccccc3c2)cc(OC)c1OC	-	0	17.8µM	-
CC(C)N1CCc2c(C#N)c(NCc3cccnc3)n3cnnc3c2C1	-	-	0	-
Cc1cc(C)c(C)c(S(=O)(=O)ON2C(=O)c3ccccc3C2=O)c1C	22µM	6.7µM	0	0
Cc1c(Cl)cccc1Nc1ccccc1C(=O)O	45µM!	0	0	0
Cc1nc2c3ccccc3n(CCN3CCCCC3)c2s1	-	-	-	0
CCOc1ccc(C(=O)N2CCC(NS(=O)(=O)c3cccs3)CC2)cc1	-	-	0	-
COC/C=C/C1=CC2=CC(=O)C(C)(OC(=O)C3CCCC3)C(=O)C2=CO1 (stereo not drawn)	?	23.8µM	22.4µM	0
CCNC(=S)N/N=C/c1cc(C)ccc1C	0	0	39.8µM	0
CC(C)(CNC(=S)NCCc1ccccc1)CNC(=S)NCCc1ccccc1	0	0	20µM	0
CN(Cc1ccc(Br)cc1)CC(O)COc1cccc(Br)c1 (stereo not drawn)	0	0	0.89µM	0
CC(/C=C1\SC(=S)N(CCC(=O)Nc2cccc(C(=O)O)c2)C1=O)=C\c1ccccc1	?	24µM	?	0
Cc1ccnc(SC(C(=O)c2ccccc2)c2ccccc2)n1 (stereo not drawn)	-	-	0	-
CCOC(=O)Cc1csc(NC(=O)Cc2ccc(Cl)cc2)n1	0	0	?	0
O=C(O)C1Nc2c(C(=O)N3CCOCC3)cccc2C2C=CCC12 (stereo not drawn)	?	12µM	-	0
CC(OC(=O)/C=C/c1ccc2ccccc2n1)C(=O)NC1(C#N)CCCCC1 (stereo not drawn)	-	-	0	-
Cc1oc2cc(O)ccc2c(=O)c1Oc1ccccc1	0	3µM	0	0
C=CCn1c(N2CCCC(C)C2)nc2c1c(=O)n(C)c(=O)n2C (stereo not drawn)	-	-	0	-
O=C1NC(=O)/C(=C\c2ccc(Cl)nc2)S1	?	26.7µM	0	0
SMILES	VDR inhibitor	PLK1 PBD block	ALOX12 inh	GCN5L2 inh
CC1(C)CC(=O)C(C(c2ccc3c(c2)OCO3)C2C(=O)CC(C)(C)CC2=O)C(=O)C1	-	17µM	?	-
C=CCn1c(=O)c(CCC(=O)Nc2ccc(N3CCOCC3)cc2)nc2cc(C(F)(F)F)ccc21	0	21.2µM	0	0
O=C(CSc1nc2ccccc2n1CC(=O)N1CCCCC1)N1CCCCC1	0	0	0	0
O=C(Nc1ccc(C(=O)O)cc1)/C(=C\c1ccco1)NC(=O)c1ccc(Br)o1	0	30µM	?	0
Cc1ccc(CNC(=O)Cc2csc(-c3ccccn3)n2)cc1F	-	-	0	-
Cn1c(CS/C(N)=N/N=C/c2ccccc2)c(Br)c(=O)n1-c1ccccc1	50.1µM	23.8µM	0	0
O=C1NC(=O)/C(=C/c2ccc3nccnc3c2)S1	0	-	-	0
CC1CCCC(NC(=O)CCS(=O)(=O)c2ccc3c(c2)NC(=O)CS3)C1C (stereo not drawn)	?	30µM	0	0
COc1ccc(-c2nn(-c3ccccc3)cc2/C=N/n2cnnc2)cc1OC	0	0	0	0
Cn1c(-c2cc3c(C(F)(F)F)nn(C)c3s2)n[nH]c1=S	0	0	?	0
CCCN(Cc1ccccc1)C(=O)NCCC(=O)OCC	-	-	0	-
COc1ccc(CN(C)Cc2c(O)ccc3ccccc23)cc1	0	?	10µM	0
CCOc1ccc(NC(=O)c2ccccc2SC)cc1	?	19µM	0	0
CCCCCCN1CC(O)=C(c2ccccc2)C1=N	0	0	?	0
O=C(CCc1nc2sc3c(c2c(=O)[nH]1)CCC3)NCc1ccccc1	-	-	0	-
c1ccc(CCn2nnnc2CN2CCCc3ccccc32)cc1	0	13.4µM	?	0
NC(=O)c1ccc(NC(=O)Cn2ccc3c(Cl)cccc32)cc1	-	-	0	-
O=C(O)c1cccc(O)c1O	0	0	0	-
N[C@H](C(=O)O)[C@H](O)C(=O)O	0	-	?	?
O=C(NCc1coc(-c2cccs2)n1)c1cc(Cl)ccc1Cl	-	-	0	-
O=C(NC(=S)NC(CO)Cc1ccccc1)c1ccc(F)cc1 (stereo not drawn)	0	0	40µM	0
C=CCNC(=S)N/N=C/c1ccc(-c2cc(Cl)ccc2Cl)o1	0	0	0	0
COc1ccc(OCC(=O)Sc2ccc(C)cc2)cc1	?	4.74µM	0	0
CC(=O)/C(=C/c1ccccc1)C(=O)Nc1ccccc1C	22µM	0	0	0
CC(C)(C)c1ccc(C2(C)NC(=O)N(Cc3ncc(-c4ccccc4)o3)C2=O)cc1 (stereo not drawn)	-	-	0	-
SMILES	VDR inhibitor	PLK1 PBD block	ALOX12 inh	GCN5L2 inh
O=C1C2C3C=CC(C3)C2C(=O)N1CCN1CCN(Cc2ccc([N+](=O)[O-])cc2)CC1 (stereo not drawn)	?	21µM	0	0
CCCOc1cccc(C2C(C(=O)c3ccc(C)o3)=C(O)C(=O)N2c2nc(C)c(C(C)=O)s2)c1 (stereo not drawn)	?	?	1.3µM	0
Cc1nnc(SC(C)C(=O)NC2CCCCC2)[nH]c1=O (stereo not drawn)	0	27µM	0	-
S=C(NCc1ccccc1)N1CCn2cccc2C1c1cccnc1 (stereo not drawn)	0	0	0	0
Cc1ncsc1C(=O)N(Cc1ccccc1)C1CC1	-	-	0	-
O=c1cc(-c2ccc([N+](=O)[O-])cc2)c2ccc(O)cc2o1	0	0	0	0
O=C(Nc1ccc(Nc2ccccc2)cc1)C(Cl)Cl	0	0	0	0
CC(Oc1cccc(Br)c1)C(=O)NNC(=O)c1ccc2c(c1)NC(=O)CCS2 (stereo not drawn)	-	-	45µM	-
CCOC(=O)C1=C(C)N(C[C@@H]2CC[C@@H](Cc3ccc(-c4ccccc4)cc3)O2)C(=O)NC1c1ccc(C(F)(F)F)cc1 (stereo partly drawn)	0	0	0	0
